Screens: PubChem, National Center for Advancing Translational Sciences (NCATS)
Rows were chosen to be rich in hits. Some 21% of all compounds tested hit in one or more screens of this group.
Shiga toxin inh = inhibitors of Shiga toxin in Vero cells; Vero cells, Shiga toxin protein synthesis inhibition reporter; inhibition, % at 38.7 µM; actives 9.2% (n = 290,000); AID 2315; in the data active = inhibition mostly above about 28%, no sharp cut-off; inactive = mostly below about 43%; note: 0% is about no effect
Giardia FBPA inh = inhibitors of Giardia lamblia fructose-1,6-bisphosphate aldolase; A8B2U2; actives 0.71% (n = 290,000); Potency, µM (top dose mostly 59.6 µM), inactives show at the highest dose activity, negative = inhibition, usual class: inhibitors; purified Giardia FBPA; note: potency is the fitted concentration of half-maximal effect; % is set by controls: 0 for no effect and ±100 for the full control effect; nearly all actives have a fitted effect of over 55% in size
Target sequence (A8B2U2 whole entry, looked up): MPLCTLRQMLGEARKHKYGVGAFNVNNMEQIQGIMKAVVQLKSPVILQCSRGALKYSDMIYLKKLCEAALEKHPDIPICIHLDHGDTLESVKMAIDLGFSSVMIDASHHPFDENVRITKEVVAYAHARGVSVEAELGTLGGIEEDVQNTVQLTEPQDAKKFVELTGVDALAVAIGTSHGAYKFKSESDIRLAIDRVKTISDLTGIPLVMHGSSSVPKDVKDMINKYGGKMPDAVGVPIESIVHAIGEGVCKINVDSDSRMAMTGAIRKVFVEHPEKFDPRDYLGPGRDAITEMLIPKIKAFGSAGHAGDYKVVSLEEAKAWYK
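40 nM FBPA preincubated 10 min at RT with compound (up to 57.5 uM final), then substrate plus GAPDH/TPI/NAD/arsenate coupling and diaphorase/resazurin added. Fluorescence read after 20 min at RT, 525/598 nm.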
CHX counter-1 = counter-screen for Shiga toxin inhibitors: cycloheximide protein synthesis inhibition; max response, %; actives 12% (n = 300,000); cell reporter, cycloheximide protein synthesis inhibition counterscreen; in the data active = max response mostly above about 13%, no sharp cut-off; inactive = mostly below about 14%; note: read at 38.3 µM for the half of the compounds with a filed dose; 0% is about no effect
Pf growth 96h = inhibits malaria parasite growth, 96 h; P. falciparum luciferase reporter growth, 96 h; Potency, µM (titrated, usually from 28.7 µM), for the others: top-dose activity change, negative = inhibition, actives largely listed as inhibitors; actives 6.9% (n = 320,000); note: potency is the fitted concentration of half-maximal effect; % is set by controls: 0 for no effect and ±100 for the full control effect
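P. falciparum expressing integrated firefly luciferase grown in erythrocytes (2% hematocrit, 0.05% parasitemia final) with compounds for 96 hours at 37 C, 5% CO2. Growth inhibition read as loss of luminescence after adding luciferase detection reagent.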
Pf growth 48h = P. falciparum growth inhibition at 48 hours (one generation) | P. falciparum luciferase growth in erythrocytes, 48 h | Potency, µM (highest dose often 28.7 µM), for inactives: at the top dose activity change, negative = inhibition, usual class: inhibitors | actives 5.9% (n = 310,000) | AID 504832; note: potency is the fitted concentration of half-maximal effect; % is set by controls: 0 for no effect and ±100 for the full control effect
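Cell-based growth assay: transgenic P. falciparum expressing firefly luciferase, cultured in red cells within RPMI 1640 containing 0.5% w/v Albumax, 24 mM bicarbonate and gentamycin. A drop in luciferase activity indicates inhibition.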
NS1 inh = blocks influenza NS1 protein function; Potency, µM (series often up to 46.1 µM), without a hit: at the highest dose activity, positive = more growth; actives 0.4% (n = 270,000); AID 2326; calls by dose curve; note: potency is the fitted concentration of half-maximal effect; actives are rising curves; nearly all actives have a fitted effect of over 50% in size
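S. cerevisiae expressing influenza A NS1, grown in glucose, washed, then diluted 1:100 into pH 6.0 -URA galactose medium with 23 nl compound. Growth recovery read as OD600; NS1-free strain serves as control.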
CHX counter-2 = affects protein synthesis reporter in cycloheximide counter-screen; Potency, µM (titrated, usually from 38.3 µM), inactives show top-dose activity (activation), usual class: activators; AID 2318; Cycloheximide counterscreen, protein synthesis reporter, Shiga toxin assay; actives 3% (n = 510); shares compounds with Shiga toxin inh; calls by dose curve; note: potency is the fitted concentration of half-maximal effect; 0% is about no effect
Active calls of the source: *; ? = inconclusive; . = no result given. Unless noted, calls come from the whole dose curve; as a rule, active = well fitted curve in the direction sought with a large enough effect; inconclusive = small, poorly fitted or top-dose-only effect, or another doubt; inactive = no such curve, though single readings can be large; an effect the other way counts as inactive or inconclusive.

SMILES	Shiga toxin inh	Giardia FBPA inh	CHX counter-1	Pf growth 96h	Pf growth 48h	NS1 inh	CHX counter-2
CS(=O)(=O)c1ccc2nc(NC(=O)c3ccc(N4C(=O)CCC4=O)cc3)sc2c1	4.9	2.6%	1.1	16.5%	-1.2%	-0.1%	.
CC(C)(C)C(=O)Cn1ncc(Cl)c(Cl)c1=O	-31.4	4.5%	-14.2	?	?	.	.
Cc1nn(-c2ccccc2C(=O)O)c(=O)c2ccccc12	-4.8	7.1%	-2.0	0.0%	2.8%	7.4%	.
Cc1ccc2nc(SCC(=O)Nc3ccc(C(N)=O)cc3)[nH]c2c1	24.4	-4.3%	-1.9	?	-19.6%	?	.
CC(=O)Nc1ccc(C(=O)Nc2cccc(-c3cnc4ccccc4n3)c2)cc1	30.0	0.1%	18.1	45.7%	9.0%	.	.
CCOC(=O)c1cc2sccc2n1CCCN1C(=O)c2ccccc2C1=O	109.7*	-3.9%	3.1	-93.8%	15.3%	-8.4%	0.2%
COc1ccccc1C(=O)CSc1nccn1C	21.8*	-27.1%	17.2	20.1%	79.2%	9.5%	4.9%
O=C(NC1CCCC1)C(c1ccccn1)N(Cc1ccccc1F)C(=O)c1csnn1 (stereo unspecified)	-3.8	-0.1%	-1.4	-8.8%	?	1.9%	.
O=C(NCc1ccncc1)C(=O)NCC1OCCN1S(=O)(=O)c1ccc(F)cc1 (stereo unspecified)	31.0*	.	-2.0	-6.2%	15.5%	1.2%	-1.8%
Nc1ccc2nn(-c3cccc4ccccc34)nc2c1	49.0*	?	2.2	.	?	-4.0%	3.1%
Cc1ccc(NC(=O)c2c(C(F)(F)F)nn(C)c2Cl)cc1C	29.1*	3.7%	-1.6	72.3%	42.0%	1.1%	-1.6%
CCOC(=O)c1c(NC(=O)CCN2CCOCC2)sc(C)c1-c1ccccc1	-13.2	-4.8%	1.6	18.9%	?	-7.8%	.
O=C(Nc1ccc(/C=C/c2nc3ccccc3o2)cc1)c1ccc(F)cc1	36.7*	4.1%	9.3	?	?	25.6%	2.25µM*
CC(=O)Nc1cccc2ncccc12	40.7*	0.7%	-2.6	4.15µM*	17.3%	7.6%	-4.6%
CC(C)c1ccc(NC(=O)CSc2n[nH]c(=O)n2C2CC2)cc1	12.6	.	10.3	12.0%	4.3%	6.5%	.
O=C(NCCSc1ncc(-c2ccc(F)cc2)[nH]1)c1ccc2c(c1)OCO2	.	.	.	9.0%	10.2%	.	.
CCN1CCN(Cc2nnc(-c3ccc(C)cc3)o2)CC1	42.7*	6.1%	5.1	22.9%	33.3%	5.1%	-0.6%
O=S(=O)(NCC(c1cccnc1)N1CCc2ccccc2C1)c1ccccc1 (stereo unspecified)	-4.5	6.4%	-2.2	49.7%	-11.7%	-10.3%	.
Cc1ccc(C(=O)NNC(=O)Cc2nc3nc(C)cc(C)n3n2)cc1	-5.5	.	-2.4	35.8%	26.6%	6.1%	.
CCCCn1c(SCC(=O)c2ccccc2)nc2c1c(=O)[nH]c(=O)n2C	15.6*	-1.4%	-1.0	13.0%	-6.0%	0.5%	0.0%
Oc1ccc[n+](CCCCC[n+]2cccc(O)c2)c1	18.6	-2.8%	-3.1	24.1%	1.9%	-3.9%	.
COc1ccc(C(=O)NCCn2cc(SCC(N)=O)c3ccccc32)cc1	10.9	-3.0%	11.8	30.0%	12.3%	0.1%	.
Cc1ccc(NC(=O)C2CCCCC2)cc1C	.	.	.	30.6%	?	.	.
O=C(Sc1cccc2cccnc12)c1ccccc1Br	40.7*	5.8%	7.6	4.65µM*	1.31µM*	-59.9%	9.3%
O=C(CN1C(=O)NC(c2ccccc2)(c2ccccc2)C1=O)NCc1cccs1	.	.	.	9.7%	-23.3%	.	.
Oc1ccccc1C=NCc1ccccc1	.	.	.	?	-26.9%	.	.
COc1ccccc1C(=O)NNC(=O)c1ccc2ccccc2c1	.	-6.7%	1.2	51.6%	46.7%	-10.2%	-0.7%
